Screening data as filed in PubChem.
TNAP act DEA = human TNAP activation, intermediate phosphate acceptor. P05186. purified TNAP, CDP-star luminescence, 100 mM DEA, 30 min; hits give high values; scale: 0 levamisole-inhibited, 1 vehicle-only enzyme. activation factor at 20 µM. 64,000 tested, under 10 active. AID 813;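 active means activation factor of at least 2 at 20 µM, relative to controls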
hDAT+cocaine = changed human dopamine transporter uptake under cocaine IC80; B-score at 10 µM; 1.3% of 110,000 active; LLC-PK1 hDAT cells, [14C]-dopamine uptake with cocaine IC80; actives deviate in either direction;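 active means Z score or B-score, a plate-position-corrected score, falls beyond the plate's 99.7% confidence bounds, in either direction; inactive means both scores lie inside the 99.7% bounds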;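 further: scored against the spread of the other compound wells on the same plate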
Smad3 FoxH1 inh = Smad3 (human) transcription factor binding inhibition; P84022; TR-FRET Smad3/Dy647-FoxH1 peptide binding, europium anti-His; inhibition, % at 25 µM; 0.29% of 88,000 active; AID 630;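 active means compounds that reduce the energy-transfer binding signal between the protein and its labelled peptide by more than half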;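 further: 0% = Smad3 plus labelled peptide maximal FRET and 100% = peptide-only background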
Target sequence (P84022 whole entry, looked up): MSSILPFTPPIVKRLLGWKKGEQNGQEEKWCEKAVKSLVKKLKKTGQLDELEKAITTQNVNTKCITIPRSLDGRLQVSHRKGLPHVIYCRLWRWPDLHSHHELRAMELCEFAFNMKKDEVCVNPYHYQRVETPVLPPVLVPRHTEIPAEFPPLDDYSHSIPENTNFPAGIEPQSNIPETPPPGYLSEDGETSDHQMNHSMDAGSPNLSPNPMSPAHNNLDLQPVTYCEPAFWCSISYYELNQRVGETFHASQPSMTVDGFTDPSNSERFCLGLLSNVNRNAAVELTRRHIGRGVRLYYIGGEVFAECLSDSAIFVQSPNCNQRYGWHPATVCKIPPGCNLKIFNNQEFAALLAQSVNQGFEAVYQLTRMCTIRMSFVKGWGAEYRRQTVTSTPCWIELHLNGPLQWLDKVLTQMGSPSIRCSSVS
PostGolgi ctrl = yeast control strain growth, post-Golgi counter-screen; efflux-deficient yeast background strain, growth absorbance A615, 16 h; inhibition, % at 10 µM; 5% of 98,000 active; AID 738
PostGolgi yeast = growth inhibition of a yeast mutant, post-Golgi transport screen | post-Golgi transport phenotypic cell assay | inhibition, % at 10 µM | 0.9% of 98,000 active | AID 739;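 further: yeast cells grown in 1536-well plates; yeast grown about 18 h at 30C before absorbance read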
Cav3 T inh = human Cav3.2 channel inhibition, primary screen; B-score at 10 µM; Cav3.2-expressing cells, Fluo-4 calcium fluorescence FDSS; hits give low values; 4% of 100,000 active; O95180;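 active means single-dose well whose peak fluorescence ratio is a statistical outlier from its plate by either plate-standardised score or position-corrected B-score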
* marks the source's active call; other numbers are inactive results; nt = no result shown. Sampled rows, rich in hits. Any-hit rate of the full collection: about 8.7%. Unless noted, no stated cut-off is given here; in the data, active means inhibition above about 30%; inactive means the rest.

SMILES	TNAP act DEA	hDAT+cocaine	Smad3 FoxH1 inh	PostGolgi ctrl	PostGolgi yeast	Cav3 T inh
O=c1[nH]c(=O)n(C2CCCCC2)c(O)c1C1NCCc2ccccc21 (stereo not given)	0.9	-0.078	-1	-5	-1	nt
O=C(O)c1cccc([As]=[As]c2cccc(C(=O)O)c2)c1 (stereo not given)	nt	nt	55*	nt	nt	nt
Cc1nc2c(=O)n(C)c(=O)nc-2n(C)n1	nt	nt	80*	nt	nt	nt
CN(C)CC1CSCCC1(O)c1cccc(Cl)c1 (stereo not given)	nt	0.28	6	nt	nt	0.25
COC(=O)C1=C(c2cc3ccccc3o2)C[C@@H]2CC[C@H]1N2C(=O)NCc1ccc(C(F)(F)F)cc1	nt	-1.3	nt	nt	nt	-0.18
O=C(Cc1ccccc1)Oc1cccc(N2C(=O)CCC2=O)c1	0.9	0.32	-8	33*	3	-0.032
C[N+]1(C)CCc2cc3c(cc2[C@H]1[C@@H]1OC(=O)c2c1ccc1c2OCO1)OCO3	1	0.19	-1	nt	nt	-0.015
Cc1ccc2nc3c(cc2c1)CC1(C(=O)N(C)C(=O)N(C)C1=O)C1COCCN31 (stereo not given)	0.9	0.23	-4	32*	-3	0.54
COC(=O)C1=C(c2cccc(OC)c2OC)C[C@@H]2CC[C@H]1N2C(=O)NCc1ccc(F)cc1	nt	-0.002	nt	nt	nt	0.028
